Structures can show the parent of a compound that is named as a salt. ± gives the standard deviation of the averaged measurements.
Assays:
Test in all cases: growth (OD600 after 10 h); higher = more growth (less inhibition)
[1] = system: E. coli TESEC Alr+ wild-type control; details: compound 0.1 mM; raw OD600 reference: median of DMSO wells 0.241, cell-free background 0.041
Protocol: (§1)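 TESEC Mtb Alr E. coli, or the Alr+ wild-type control, in 384-well plates with Prestwick library compounds at 0.1 mM and 1% DMSO, across arabinose induction levels of 1E3 to 1E7 nM. Growth is read as OD600 after 10 h at 37 °C in triplicate biological replicates.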

[2] = system: E. coli TESEC Mtb Alr; details: compound 0.1 mM
Protocol: as §1

[3] = system: E. coli TESEC Mtb Asd; details: compound 0.1 mM
Protocol: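 TESEC E. coli strains in which the native enzyme is deleted and replaced by arabinose-inducible Mtb Asd, DapB, CysH or TrpD, each grown in its selective medium. Strains were screened against the Prestwick library at 0.1 mM and 1% DMSO in 384-well format at low and high arabinose induction. Growth is read as OD600 after 10 h in triplicate.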

[4] = system: E. coli TESEC Alr+ wild-type control; details: compound 0.1 mM; raw OD600 reference: median of DMSO wells 0.49, cell-free background 0.052
Protocol: (§2)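 TESEC Mtb Alr E. coli (ΔaraC ΔtolC ΔentC Δalr ΔdadX, arabinose-inducible Mtb Alr) or the Alr+ wild-type control strain, grown in defined M9-fructose medium without D-alanine in 96-well plates with Prestwick library compounds at 0.1 mM and 1% DMSO. Low Alr induction is 0.1 µM arabinose and high induction is 10 mM arabinose.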

[5] = system: E. coli TESEC Mtb Alr; details: compound 0.1 mM; remark: listed apart in the source
Protocol: as §2

[6] = arabinose 1000 nM, raw OD600 reference: median of DMSO wells 0.294, cell-free background 0.041
[7] = arabinose 10000 nM, raw OD600 reference: median of DMSO wells 0.264, cell-free background 0.041
[8] = arabinose 100000 nM, raw OD600 reference: median of DMSO wells 0.201, cell-free background 0.041
[9] = arabinose 1000000 nM, raw OD600 reference: median of DMSO wells 0.193, cell-free background 0.041
[10] = arabinose 10000000 nM, raw OD600 reference: median of DMSO wells 0.146, cell-free background 0.041
[11] = arabinose induction (level): High, raw OD600 reference: median of DMSO wells 0.331, cell-free background 0.041
[12] = arabinose induction (level): Low, raw OD600 reference: median of DMSO wells 0.417, cell-free background 0.041
[13] = arabinose 100 nM, raw OD600 reference: median of DMSO wells 0.413, cell-free background 0.052
[14] = arabinose 10000000 nM, raw OD600 reference: median of DMSO wells […], cell-free background 0.052

Structure (SMILES)	growth [1]	growth [2, 6]	growth [2, 7]	growth [2, 8]	growth [2, 9]	growth [2, 10]	growth [3, 11]	growth [3, 12]	growth [4]	growth [5, 13]	growth [5, 14]
C=CC1=C(C(=O)O)N2C(=O)[C@@H](NC(=O)/C(=N\OCC(=O)O)c3csc(N)n3)[C@H]2SC1 [Cefixime]	0.0395 ± 0.00093	0.0377 ± 0.0006	0.0408 ± 0.00017	0.03693 ± 0.00032	0.0407 ± 0.00045	0.04003 ± 0.00021	0.0679 ± 0.013	0.048 ± 0.004	0.0448 ± 0.00017	0.0456 ± 0.00035	0.054 ± 0.001
Clc1cccc(Cl)c1NC1=NCCN1 [Clonidine hydrochloride]	0.245 ± 0.01	0.289 ± 0.0065	0.261 ± 0.0058	0.201 ± 0.023	0.173 ± 0.0049	0.145 ± 0.011	0.377 ± 0.03	0.422 ± 0.016	0.462 ± 0.014	0.407 ± 0.013	0.375 ± 0.017
Cc1cnc(C(=O)O)c[n+]1[O-] [Acipimox]	0.244 ± 0.006	0.304 ± 0.025	0.247 ± 0.0063	0.218 ± 0.029	0.1751 ± 0.0015	0.1397 ± 0.00085	0.263 ± 0.085	0.282 ± 0.065	0.497 ± 0.06	0.41 ± 0.009	0.338 ± 0.021
C[C@@H]1[C@H](O)[C@@H](C)/C=C/C=C/C=C/C=C/C=C/C=C/C=C/[C@H](O[C@@H]2O[C@H](C)[C@@H](O)[C@H](N)[C@@H]2O)C[C@@H]2O[C@](O)(C[C@@H](O)C[C@@H](O)[C@H](O)CC[C@@H](O)C[C@@H](O)CC(=O)O[C@H]1C)C[C@H](O)[C@H]2C(=O)O [Amphotericin B]	0.316 ± 0.0027	0.33 ± 0.0067	0.27 ± 0.0035	0.345 ± 0.0081	0.182 ± 0.0098	0.261 ± 0.0027	0.416 ± 0.042	0.504 ± 0.026	0.532 ± 0.087	0.433 ± 0.022	0.478 ± 0.027
CC(COc1ccccc1)N(CCCl)Cc1ccccc1 (configuration not stated) [Phenoxybenzamine hydrochloride]	0.0435 ± 0.0034	0.149 ± 0.01	0.0397 ± 0.0001	0.121 ± 0.0026	0.03927 ± 0.00029	0.0621 ± 0.00078	0.199 ± 0.018	0.261 ± 0.053	0.673 ± 0.025	0.396 ± 0.0062	0.0624 ± 0.018
CCC(NC(C)C)C(O)c1ccc(O)c(O)c1 (configuration not stated) [Isoetharine mesylate salt]	0.196 ± 0.0071	0.303 ± 0.012	0.277 ± 0.005	0.188 ± 0.018	0.18 ± 0.0035	0.155 ± 0.0024	0.309 ± 0.11	0.37 ± 0.062	0.64 ± 0.039	0.401 ± 0.032	0.344 ± 0.019
CC(C)n1c(/C=C/C(O)CC(O)CC(=O)O)c(-c2ccc(F)cc2)c2ccccc21 (configuration not stated) [Fluvastatin sodium salt]	0.165 ± 0.0024	0.247 ± 0.017	0.192 ± 0.0063	0.187 ± 0.015	0.0938 ± 0.0088	0.157 ± 0.0043	0.216 ± 0.066	0.32 ± 0.052	0.401 ± 0.012	0.394 ± 0.03	0.235 ± 0.0099
C[C@H](N)[C@H](O)c1cccc(O)c1 [Metaraminol bitartrate]	0.245 ± 0.015	0.278 ± 0.0096	0.267 ± 0.0062	0.186 ± 0.013	0.185 ± 0.0027	0.153 ± 0.018	0.333 ± 0.062	0.415 ± 0.029	0.573 ± 0.076	0.426 ± 0.0087	0.356 ± 0.0097
OC(CCN1CCCCC1)(c1ccccc1)c1ccccc1 [Pridinol methanesulfonate salt]	0.226 ± 0.0064	0.299 ± 0.011	0.28 ± 0.012	0.193 ± 0.0055	0.177 ± 0.0082	0.151 ± 0.0016	0.468 ± 0.015	0.466 ± 0.027	0.469 ± 0.027	0.397 ± 0.032	0.352 ± 0.011
CC(=O)OCC(=O)[C@@]12OC(C)(C)O[C@@H]1C[C@H]1[C@@H]3C[C@H](F)C4=CC(=O)C=C[C@]4(C)[C@@]3(F)[C@@H](O)C[C@@]12C [Fluocinonide]	0.229 ± 0.0095	0.279 ± 0.012	0.275 ± 0.01	0.195 ± 0.015	0.213 ± 0.041	0.163 ± 0.037	0.434 ± 0.046	0.505 ± 0.0079	0.499 ± 0.058	0.432 ± 0.041	0.344 ± 0.033
OCCN1CCN(CCCN2c3ccccc3Sc3ccc(Cl)cc32)CC1 [Perphenazine]	0.0416 ± 0.00046	0.0411 ± 0.00082	0.0422 ± 0.00061	0.0431 ± 0.0021	0.04167 ± 0.00035	0.0462 ± 0.00053	0.0588 ± 0.0034	0.0626 ± 0.0018	0.0523 ± 0.0019	0.285 ± 0.2	0.0538 ± 0.00074
CN1CCCN=C1/C=C/c1cccc(O)c1 [Oxantel pamoate]	0.216 ± 0.016	0.303 ± 0.013	0.236 ± 0.0088	0.226 ± 0.039	0.141 ± 0.0019	0.189 ± 0.0049	0.282 ± 0.051	0.258 ± 0.009	0.496 ± 0.038	0.405 ± 0.011	0.326 ± 0.013
CNCCCC12CCC(c3ccccc31)c1ccccc12 [Maprotiline hydrochloride]	0.269 ± 0.0086	0.256 ± 0.016	0.276 ± 0.0088	0.246 ± 0.032	0.134 ± 0.0037	0.169 ± 0.0019	0.197 ± 0.0097	0.164 ± 0.016	0.589 ± 0.072	0.41 ± 0.0086	0.28 ± 0.013
Cc1nc2ccccn2c(=O)c1CCN1CCC(C(=O)c2ccc(F)cc2)CC1 [Pirenperone]	0.208 ± 0.0042	0.272 ± 0.0064	0.268 ± 0.013	0.208 ± 0.043	0.178 ± 0.0069	0.147 ± 0.007	0.352 ± 0.045	0.395 ± 0.089	0.469 ± 0.013	0.408 ± 0.011	0.312 ± 0.023
CC(C)NC[C@@H](O)COc1cccc2ccccc12 [(R)-Propranolol hydrochloride]	0.205 ± 0.01	0.262 ± 0.0043	0.291 ± 0.0066	0.186 ± 0.015	0.216 ± 0.028	0.142 ± 0.0024	0.263 ± 0.076	0.2622 ± 0.0023	0.58 ± 0.019	0.4273 ± 0.0035	0.326 ± 0.012
CCOCCn1c(N2CCCN(C)CC2)nc2ccccc21 [Emedastine]	0.223 ± 0.007	0.288 ± 0.0092	0.25 ± 0.0071	0.211 ± 0.052	0.164 ± 0.0048	0.135 ± 0.004	0.291 ± 0.075	0.328 ± 0.058	0.514 ± 0.081	0.415 ± 0.012	0.337 ± 0.013
Nc1ccc(S(=O)(=O)Nc2ccc(Cl)nn2)cc1 [Sulfachloropyridazine]	0.241 ± 0.0064	0.285 ± 0.029	0.174 ± 0.0032	0.231 ± 0.022	0.0969 ± 0.0044	0.165 ± 0.0072	0.392 ± 0.14	0.412 ± 0.042	0.425 ± 0.022	0.421 ± 0.005	0.28 ± 0.029
